EBV gp42 block: Epstein-Barr virus gp42 inhibitors, primary screen, biochemical, uHTS, fluorescence polarization; Glycoprotein 42 (Epstein-Barr virus (strain AG876)), Q1HVG2; Fluorescence polarization binding assay, mP read-out; inhibition, % (tested at 21.74 µM); hit rate 0.42% among 220,000; in the data active = inhibition above about 50%
GLD-1 TGE inh: GLD-1/TGE RNA complex disruptors, primary screen, biochemical, fluorescence polarization; Female germline-specific tumor suppressor gld-1 (Caenorhabditis elegans), Q17339; hit rate 0.44% among 320,000; purified GLD-1 + fluorescein TGE RNA; inhibition, % at 5.96 µM;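 active = percent inhibition above a per-plate cutoff, the plate mean of test compounds plus 3 SD, cut at about 30% in these data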
E coli Lon inh: inhibitors of E. coli Lon protease, primary screen, biochemical, fluorescence polarization | P0A9M0 | purified E. coli Lon protease | inhibition, % at 7.94 µM | hit rate 0.42% among 360,000 | AID 602123, 2011; in the data active = inhibition above about 13%, passing the limit was not always enough
BCLXL inh: inhibitors of human Bcl-xL, primary screen, biochemical, fluorescence polarization, HTS; GST-Bcl-xL / FITC-Bim BH3 peptide fluorescence polarization; inhibition, % at 10.9 µM; hit rate 0.7% among 320,000; AID 2129, 2009;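 active = inhibition above the mean of all tested compounds plus 3 SD, cutoff set per campaign, cut at about 30% in these data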;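 note: inhibitors lower millipolarization by displacing the labeled peptide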
Target sequence (Q07817 whole entry, looked up): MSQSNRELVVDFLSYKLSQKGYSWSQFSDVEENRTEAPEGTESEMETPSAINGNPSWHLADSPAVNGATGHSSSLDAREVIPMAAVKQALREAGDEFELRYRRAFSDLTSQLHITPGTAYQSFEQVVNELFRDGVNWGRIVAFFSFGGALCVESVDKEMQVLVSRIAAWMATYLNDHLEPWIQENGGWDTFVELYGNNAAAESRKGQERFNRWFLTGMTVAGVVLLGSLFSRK
MEX-5 binding: MEX-5 zinc finger RNA-binding disruptors – biochemical, C. elegans, fluorescence polarization, MLPCN library, primary screen; Zinc finger protein mex-5 (Caenorhabditis elegans), Q9XUB2; AID 1832, 2009; MEX-5/FITC-TCR2 RNA binding; hits give low values; hit rate 0.38% among 300,000; activity score (negative = inhibition of binding), % at 10 µM;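 active = inhibition past about -25% in most replicates, and total fluorescence under double the plate's negative control median, limit read from the data; inconclusive = replicates evenly split on the limit, or fluorescence at least double controls; inactive = too little inhibition in most replicates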
eLon confirm: E. coli Lon protease inhibitor retest, confirmation, biochemical, fluorescence polarization; inhibition, % at 7.94 µM; shares compounds with E coli Lon inh; purified E. coli Lon; hit rate 31% among 1,400; in the data active = inhibition above about 16%
Hits are given with their value; – = inactive; ? = inconclusive; · = not tested or not shown; + = active, no number. The list is not random: actives were taken first. Their share in the collection is about 1.3%.

SMILES | EBV gp42 block | GLD-1 TGE inh | E coli Lon inh | BCLXL inh | MEX-5 binding | eLon confirm
Cc1oc2ccc(Br)cc2c(=O)c1-c1nn[nH]n1 | – | – | 21 | – | – | –
CCOc1ncccc1C(=O)OCC(=O)Nc1cc(S(=O)(=O)N(CC)CC)ccc1C | – | – | 13 | – | – | –
Cc1cc(C(N)=O)c2ccccc2n1 | – | – | – | – | – | ·
COCCn1c(=S)[nH]c2cc(C(=O)NCCc3ccccc3)ccc2c1=O | · | – | – | – | – | ·
CSCCC(NC(=O)c1ccco1)C(=O)N1CCC(C(N)=O)CC1 (stereo unspecified) | · | – | – | – | – | ·
CC1(c2nnc(Cc3ccccc3)o2)CC(c2ccncc2)=NO1 (stereo unspecified) | · | – | – | – | – | ·
CN(C)c1cc2c3ccccc3n(C)c2cc1N | · | · | 41 | · | · | 52
CCC(c1nnnn1C1CCCC1)N1CCN(Cc2ccccc2)CC1 (stereo unspecified) | – | – | – | – | – | ·
CCCNC(=O)c1ccc2c(=O)c(O)c(-c3ccsc3)[nH]c2c1 | – | – | + | – | ? | 182
COc1cccc(CC(=O)OCC(=O)NCCc2ccc(F)cc2)c1 | · | – | – | – | · | ·
C=CCN1C(=O)/C(=C2/Sc3ccccc3N2CCCS(=O)(=O)O)SC1=S | – | – | – | – | – | ·
COc1ccccc1NS(=O)(=O)c1ccc(C(=O)NCC(c2ccco2)N2CCCCC2)cc1 (stereo unspecified) | · | · | – | · | · | ·
CN(C)c1ccc2nc3ccc(=O)cc-3sc2c1 | · | · | 40 | · | · | 44
Cc1n[nH]c(C)c1N1C(=O)c2cccc3c(N4CCCCCC4)ccc(c23)C1=O | 193 | + | 69 | + | -53 | –
COc1cccc(NC(=S)N2CCN(c3ccccn3)CC2)c1 | – | – | + | – | – | –
O=C1NC2=C(C(=O)CCC2)C(c2ccccc2[N+](=O)[O-])N1 (stereo unspecified) | · | – | 25 | 51 | – | –
COC(=O)[C@]12CCCCC=C1N(Cc1ccco1)C(=O)[C@H](CC(=O)NCc1ccc(C)o1)C2 | · | · | – | · | · | ·
NC(=O)c1cc2c3ccccc3ccn2c1-c1ccccc1 | – | 51 | 25 | 50 | – | 18
CC1(C(=O)O)CCN1C(=O)c1ccccc1F (stereo unspecified) | · | · | – | · | · | ·
